{"source": "PubChem BioAssay AID463173", "about": "(ICCB-Longwood Screening Facility, Harvard Medical School, 2010)", "note": "Hit rate of the full screen: of about 52,000 compounds, about 4,300 (8.3%) were called active. This excerpt belongs to a sample that is enriched for actives. A number with no mark means an inactive call. Cut-off read from the data, not from the text of the source: active = survival mostly below about 52% (no sharp cut-off); inactive = mostly above about 56%."}
{"test_system": "DeltatarO mutant", "test": "growth inhibition of S. aureus wild type versus tarO mutant, primary screen, teichoic acid synthesis inhibitors, RN4220, OD600 (AID 463173)", "conditions": "OD600, 18 h, hits give low values, screened at 18.75 µg/mL (by protocol)"}
{"molecule": "CCCCNc1nc(Oc2ccc(OCC)nn2)nc(N2CCOCC2)n1", "survival": "77%"}
{"molecule": "COc1cccc(NC(=O)Nc2ccc3snnc3c2)c1", "survival": "68%"}
{"molecule": "Cc1cccc(Cn2c(CNC(=O)c3ccccc3)nc3ccccc32)c1", "survival": "64%"}
{"molecule": "CCOC(=O)/C=C(\\C)Nc1cc(-c2ccc(Cl)cc2)[nH]n1", "survival": "68%"}
{"molecule": "Cn1c(C(=O)Nc2cccc(C(F)(F)F)c2)cc2c(=O)n3ccccc3nc21", "survival": "98%"}
{"molecule": "COc1ccc(/C=C(\\C#N)c2nc3ccccc3c(=O)[nH]2)cc1OC", "survival": "86%"}
{"molecule": "CN(C)S(=O)(=O)c1ccc(S(=O)(=O)N(CC(=O)Nc2ccccc2)C2CC2)cc1", "survival": "94%"}
{"molecule": "CC(C)c1ccc(/C=C(\\C#N)c2nc(-c3ccc(O)cc3)cs2)cc1", "survival": "-1% (active)"}
{"molecule": "COc1ccc(CCNc2nc3cc(OC)c(OC)cc3c3nc(-c4ccccc4)nn23)cc1OC", "survival": "93%"}
{"molecule": "CCOC(=O)c1c(N)sc2c1CN(C(=O)OC)N(C(=O)OC)C2", "survival": "112%"}
{"molecule": "Cc1cccc(-c2nnc(SCC(=O)NC3CCCCC3)o2)c1", "survival": "82%"}
{"molecule": "Cc1ccc2nc(Nc3ccc(C)c(F)c3)c3nncn3c2c1", "survival": "38% (active)"}
{"molecule": "COc1cccc(Cn2c(=O)n(CC3CCC(C(=O)N4CCOCC4)CC3)c(=O)c3sccc32)c1", "note": "(stereo not drawn)", "survival": "124%"}
{"molecule": "CCOc1ccc(-n2c(-c3ccc(OC)cc3)cc3c2CC(C)(C)CC3=O)cc1", "survival": "15% (active)"}
{"molecule": "O=C(CC1(O)C(=O)N(CCc2ccccc2)c2ccc(Br)cc21)c1ccccc1", "note": "(stereo not drawn)", "survival": "25% (active)"}
{"molecule": "O=C(Nc1ccc(Cl)c(-c2nc3cc(Cl)ccc3o2)c1)c1cc([N+](=O)[O-])ccc1N1CCOCC1", "survival": "111%"}
{"molecule": "COc1ccccc1/C=C/c1nc(C#N)c(NCc2ccccc2)o1", "survival": "83%"}
{"molecule": "CC(C(=O)O)N1C(=O)NC2NC(=O)NC21", "note": "(stereo not drawn)", "survival": "54% (active)"}
{"molecule": "Cc1ccc(C)c(NC(=O)CSc2nc(-c3ccccc3Cl)nc3c2Cc2c(CO)cnc(C)c2O3)c1", "survival": "118%"}
{"molecule": "Cc1nc2nncn2c(N2CCN(c3ccccc3)CC2)c1C", "survival": "83%"}
{"molecule": "COc1cccc(NC(=O)C2CCCN(S(=O)(=O)c3cccc4nonc34)C2)c1", "note": "(stereo not drawn)", "survival": "90%"}
{"molecule": "Cc1ccc(NC(=O)N2CCC(CN3CCCCCC3)CC2)c(Cl)c1", "survival": "84%"}
{"molecule": "COc1ccc(Cl)cc1NC(=O)CN1C(=O)C(C)(C)c2cc(S(=O)(=O)N3CCCCC3)ccc21", "survival": "70%"}
{"molecule": "COc1ccc2sc(N3C(=O)C4CC=C(C)CC4C3=O)nc2c1", "note": "(stereo not drawn)", "survival": "103%"}
{"molecule": "O=C(Nc1ccccc1C(F)(F)F)C1CCN(S(=O)(=O)Cc2ccccc2)CC1", "survival": "75%"}
{"molecule": "COc1cc2ccccc2cc1C(=O)Nc1ccc2oc(-c3ccccc3)nc2c1", "survival": "8% (active)"}
{"molecule": "N=c1n(CCN2CCCCC2)c2ccccc2n1CC(O)COc1ccccc1", "note": "(stereo not drawn)", "survival": "163%"}
{"molecule": "CCc1cccc(NC(=O)Cn2c(=O)n(CC(=O)NCCc3ccccc3)c(=O)c3ccccc32)c1", "survival": "102%"}
{"molecule": "CCCNC(=O)c1ccc(Cn2c(SCC(N)=O)nc3ccccc3c2=O)cc1", "survival": "91%"}
{"molecule": "COC(=O)CNC(=O)N1CCN(S(=O)(=O)c2ccc3c(ccn3C)c2)CC1", "survival": "87%"}
{"molecule": "CCC1Oc2ccc(C)cc2N(CC(=O)NCCc2ccccc2)C1=O", "note": "(stereo not drawn)", "survival": "80%"}
{"molecule": "CCS(=O)(=O)c1c(Nc2cc(C)ccc2C)sc(C(=O)c2ccccc2)c1N", "survival": "90%"}
{"molecule": "CCN(CC)S(=O)(=O)c1nnc(NC(=O)c2ccccc2Cl)s1", "survival": "70%"}
{"molecule": "CCOc1ccc2nc(N3CCCC(C(=O)Nc4ccccc4CC)C3)sc2c1", "note": "(stereo not drawn)", "survival": "95%"}
{"molecule": "Cc1cc(C)cc(NC(=O)c2cc(S(=O)(=O)N3CCCC3)ccc2F)c1", "survival": "92%"}
{"molecule": "FC(F)(F)c1cccc(Nc2nc3nonc3nc2Nc2ccc(Cl)cc2)c1", "survival": "-16% (active)"}
{"molecule": "Nc1n[nH]c2nc(C(F)(F)F)cc(=O)n12", "survival": "62%"}
{"molecule": "Cc1ccc(OCCCC(=O)Nc2ccc3c(c2)OCO3)cc1", "survival": "100%"}
{"molecule": "CCOC(=O)c1c(NC(=O)CC)sc(C(=O)OC)c1C", "survival": "75%"}
{"molecule": "COc1ccc(F)cc1S(=O)(=O)Nc1cccc(-c2ccc(N3CCC(C)CC3)nn2)c1", "survival": "109%"}
{"molecule": "Cc1[nH]n(-c2ccccc2)c(=O)c1/C=N/NC(=O)c1ccccc1", "survival": "50%"}
{"molecule": "O=C(Nc1ccc(N2CCN(C(=O)c3ccco3)CC2)cc1)c1ccccc1", "survival": "93%"}
{"molecule": "Cc1cc(C)cc(NC(=O)C(=O)NCC(c2ccc3c(c2)OCO3)N2CCOCC2)c1", "note": "(stereo not drawn)", "survival": "107%"}
{"molecule": "Cc1ccc(C)c(NC(=O)Cn2c(SCC(=O)NCc3ccccc3)nc3ccccc32)c1", "survival": "101%"}
{"molecule": "COc1cc(CN2CCN(C(=O)c3cccc4ccccc34)CC2)cc(OC)c1OC", "survival": "72%"}
{"molecule": "COc1ccc(-n2nc3ccc(NC(=O)c4cc5ccccc5o4)cc3n2)cc1Cl", "survival": "159%"}
{"molecule": "Cc1ccc2c(c1)-c1ncc(C(=O)c3cc(Br)ccc3O)cc1CO2", "survival": "62%"}
{"molecule": "CCn1c(=O)c2cc(C(=O)Nc3cc(OC)c(OC)c(OC)c3)sc2c2ccccc21", "survival": "41% (active)"}
{"molecule": "CCOc1ccc2oc(=O)cc(CN3CCN(C(=O)c4ccc(F)cc4)CC3)c2c1", "survival": "31% (active)"}
{"molecule": "CCC(CC)C(=O)Nc1cccc(-c2nc3cccnc3s2)c1", "survival": "80%"}
{"molecule": "O=C(NCC(c1cccnc1)N1CCN(c2ccccc2F)CC1)c1ccc(F)cc1", "note": "(stereo not drawn)", "survival": "92%"}
{"molecule": "COc1ccc2c(C)c(CCC(=O)NCCc3ccc(OC)c(OC)c3)c(=O)oc2c1", "survival": "88%"}
{"molecule": "CCN1c2ccccc2-c2nc(SCC(=O)NCc3ccccc3)ncc2S1(=O)=O", "survival": "93%"}
{"molecule": "O=C(Cc1ccc(NC(=O)N2CCCCc3ccccc32)cc1)Nc1ccccc1Br", "survival": "73%"}
{"molecule": "COc1cccc(CNC(=O)CCCn2c(=O)c3cccn3c3ccc(F)cc32)c1OC", "survival": "43% (active)"}
{"molecule": "CCN(C(=O)c1cc2c(=O)oc3ccc(C)cc3c2s1)c1cc(OC)ccc1OC", "survival": "78%"}
{"molecule": "COc1cccc(N2CC(NC(=O)c3cccc(OC)c3OC)CC2=O)c1", "note": "(stereo not drawn)", "survival": "115%"}
{"molecule": "O=C(c1ccc(F)cc1)N1CCC(c2nc3ccccc3o2)CC1", "survival": "83%"}
{"molecule": "Cc1cc(F)ccc1NC(=O)CCS(=O)(=O)c1ccc2c(c1)CC(C)N2C(=O)C1CC1", "note": "(stereo not drawn)", "survival": "81%"}
{"molecule": "Cc1ccc2cccc(NC(=O)c3ccc(-c4ccc(Cl)cc4Cl)o3)c2n1", "survival": "67%"}
{"molecule": "Cc1ccc(-c2noc(-c3ccccc3OCC(=O)Nc3ccccc3[N+](=O)[O-])n2)cc1", "survival": "60%"}
{"molecule": "CCn1cc2nc(SCc3cc(C)ccc3C)n(CCc3ccccc3)c(=O)c2n1", "survival": "67%"}
{"molecule": "Cc1cc(Br)ccc1NC(=O)C(NS(=O)(=O)c1cccs1)c1ccccc1", "note": "(stereo not drawn)", "survival": "31% (active)"}
{"molecule": "CCOC(=O)c1cnc2c(ccc3ccccc32)c1Nc1ccc(N(C)C)cc1", "survival": "0% (active)"}
{"molecule": "COc1ccc(OC)c2sc(N3CCN(C(=O)C4COc5ccccc5O4)CC3)nc12", "note": "(stereo not drawn)", "survival": "88%"}
{"molecule": "COc1cccc(CNC(=O)c2ccc3c(c2)N(C)C(=O)C2CCCCN32)c1", "note": "(stereo not drawn)", "survival": "72%"}
{"molecule": "CCN(Cc1ccccc1)Cc1c(O)ccc2oc(C)c(C(=O)Nc3ccccc3C)c12", "survival": "29% (active)"}
{"molecule": "Cc1ccccc1Cn1c2ccccc2c2cnn(CC(=O)NCCc3ccccc3)c(=O)c21", "survival": "96%"}
{"molecule": "Cc1cc2ncn(CCC(=O)Nc3ccccc3F)c2cc1C", "survival": "103%"}
{"molecule": "O=C(NCc1ccc(F)cc1)c1ccc2c(c1)N(Cc1c(F)cccc1Cl)C(=O)CS2", "survival": "40% (active)"}
{"molecule": "COc1ccc(NC(=O)C(CC(C)C)NS(=O)(=O)c2ccc3c(c2)oc(=O)n3C)cc1Cl", "note": "(stereo not drawn)", "survival": "127%"}
{"molecule": "Cc1cccc(-c2nc(S(=O)(=O)c3ccc(Cl)cc3)c(N3CCCCCC3)o2)c1", "survival": "46% (active)"}
{"molecule": "COc1cc(O)ccc1C1CC(=O)Nc2c1c(=O)nc(SCc1ccccc1C)n2C", "note": "(stereo not drawn)", "survival": "93%"}
{"molecule": "CCSc1nnc2c(n1)OC(c1ccc(C)cc1)N(C(C)=O)c1ccccc1-2", "note": "(stereo not drawn)", "survival": "55%"}
{"molecule": "COc1ccc(CCNC(=O)c2c(O)nc3ccccn3c2=O)cc1", "survival": "81%"}
{"molecule": "COc1ccc(-n2nc(C(=O)Nc3ccc(C)cn3)c3c4ccccc4n(C)c3c2=O)cc1", "survival": "76%"}
{"molecule": "COc1ccccc1NC(=O)Cn1nc(-c2ccc(C)cc2)c2c(c1=O)CCCC2", "survival": "42%"}
{"molecule": "COc1cccc(CNC(=O)c2c(O)nc3ccccn3c2=O)c1", "survival": "43% (active)"}
{"molecule": "Cc1ccc(-c2nc3ccc(Cl)cn3c2Nc2ccccc2C)s1", "survival": "107%"}
{"molecule": "Cc1ccc(-c2cn3c(n2)sc2cc(C(=O)NCCCN4CCCCCC4)ccc23)cc1", "survival": "-4% (active)"}
{"molecule": "O=C(CCn1c(=O)c2cccn2c2cccnc21)Nc1ccccc1Br", "survival": "74%"}
{"molecule": "CC(C)(C)OC(=O)N1CCC(c2c(C(=O)NC3CCN(Cc4ccccc4)CC3)cnn2-c2ccc(F)cc2F)CC1", "survival": "-2% (active)"}
{"molecule": "COc1ccc(C2CC(=O)c3c([nH]c(C(=O)OC4CCCCCC4)c3C)C2)cc1", "note": "(stereo not drawn)", "survival": "79%"}
{"molecule": "Cc1cccc(N(C)S(=O)(=O)c2ccc3c(c2)NC(=O)CC(=O)N3)c1", "survival": "86%"}
{"molecule": "COc1cccc(C(=O)NCCc2csc(-c3cccc(F)c3)n2)c1OC", "survival": "75%"}
{"molecule": "O=C(c1cccn2c(=O)c3cc(Cl)ccc3nc12)N1CCN(c2ccccc2F)CC1", "survival": "76%"}
{"molecule": "Cc1cccc(NC(=O)CC2Nc3cccc4cccc(c34)NC2=O)c1", "note": "(stereo not drawn)", "survival": "64%"}
{"molecule": "COc1cc(Nc2nc(-c3ccc(OC)c(OC)c3)nc3ccccc23)cc(OC)c1", "survival": "-2% (active)"}
{"molecule": "CCOC(=O)c1cnc2c(CC)cccc2c1NCCO", "survival": "95%"}
{"molecule": "COc1ccc(CNC(=O)CCn2c(=O)c3cccn3c3ccc(F)cc32)cc1OC", "survival": "91%"}
{"molecule": "COc1cccc(C(=O)N2CCCCC2CCN2CCCCC2)c1", "note": "(stereo not drawn)", "survival": "83%"}
{"molecule": "COc1cc(NC(=O)CN2CCCN(S(=O)(=O)c3ccc(F)cc3)CC2)cc(OC)c1", "survival": "74%"}
{"molecule": "O=C(Nc1cc(Cl)cc(Cl)c1)c1ccc(F)c(S(=O)(=O)N2CCCC2)c1", "survival": "78%"}
